Whole data set: some 110,000 compounds, median “z-score” near -0.1, cut for the highest 2% near 2. The list comes from a sample in which the highest values are over-represented; it also holds similar structures and randomly drawn compounds. Calls of active or inactive are those of the source.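 How the source made its calls: active means z-score in the third read window above 3 or below -3; inactive means the rest.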

The target in this experiment is Metabotropic glutamate receptor 8 (Rattus norvegicus) (UniProt P70579). As to the kind of experiment: rat mGluR8 modulators via GIRK flux, primary screen, cell-based, thallium flux, HTS (AID 488969). The following applies: HEK293 rat mGluR8, GIRK (G protein-gated inwardly rectifying potassium channel) thallium flux, FluoZin2; at 10 µM; stronger effect = higher value; submaximal glutamate (EC20) added with thallium.
Sequence of Metabotropic glutamate receptor 8 (Rattus norvegicus) (P70579 whole entry, looked up): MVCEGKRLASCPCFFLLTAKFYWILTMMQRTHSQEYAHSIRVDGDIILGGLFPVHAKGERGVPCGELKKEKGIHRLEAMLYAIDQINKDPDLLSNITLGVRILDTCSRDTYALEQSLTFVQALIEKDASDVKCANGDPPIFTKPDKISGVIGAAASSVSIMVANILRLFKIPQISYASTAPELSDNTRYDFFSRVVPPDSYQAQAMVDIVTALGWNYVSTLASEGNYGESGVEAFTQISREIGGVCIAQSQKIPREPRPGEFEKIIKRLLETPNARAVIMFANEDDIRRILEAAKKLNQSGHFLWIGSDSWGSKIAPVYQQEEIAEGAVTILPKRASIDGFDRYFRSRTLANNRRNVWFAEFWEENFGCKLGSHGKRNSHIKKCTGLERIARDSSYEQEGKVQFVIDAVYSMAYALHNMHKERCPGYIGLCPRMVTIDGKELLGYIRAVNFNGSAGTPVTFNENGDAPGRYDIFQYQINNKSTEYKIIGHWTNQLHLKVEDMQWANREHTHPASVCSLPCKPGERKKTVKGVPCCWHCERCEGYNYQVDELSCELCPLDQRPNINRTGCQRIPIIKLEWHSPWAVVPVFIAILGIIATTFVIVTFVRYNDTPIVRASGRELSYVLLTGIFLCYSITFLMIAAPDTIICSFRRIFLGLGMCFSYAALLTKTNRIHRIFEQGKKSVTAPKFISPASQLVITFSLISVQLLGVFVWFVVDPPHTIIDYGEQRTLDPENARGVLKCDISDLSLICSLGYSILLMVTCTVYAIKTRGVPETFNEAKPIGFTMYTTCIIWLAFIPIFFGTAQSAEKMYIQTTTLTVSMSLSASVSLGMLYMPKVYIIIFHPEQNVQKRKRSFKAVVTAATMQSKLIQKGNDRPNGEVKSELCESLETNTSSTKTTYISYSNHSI
Compound `CSc1ccccc1NC(=O)COc1ccc(Cl)cc1Cl` yielded a z-score of -0.15.

With `Nc1nc2n(n1)C(c1ccco1)CC(c1ccc(F)cc1)N2` (centres undefined), the z-score is 0.268. Then `COc1ccc(-c2nnc(NC(=O)c3ccc(S(=O)(=O)N4COCC4(C)C)cc3)o2)cc1`, with 1.22; and `COc1ccc(NC(=O)Nc2cc(C)ccc2OC)cc1`, with 2.83. In the case of `CC(Oc1ccc(Cl)cc1)C(=O)N/N=C/c1ccsc1` (centres undefined), the z-score is 11.6 (active). Then `O=C(COc1ccccc1)NC(=S)Nc1ccc2c(c1)Cc1ccccc1-2`, with 6.86 (active); and `N/C(=N\OC(=O)Cc1ccccc1)c1ccc(Br)cc1`, with 2.92; and `O=C1NN(c2ccccc2)C(=O)/C1=C/c1coc2ccccc2c1=O`, with -0.738.

As for `O=c1c(C(c2ccccc2)c2c(O)sc3ccccc3c2=O)c(O)sc2ccccc12`, the z-score is 7.03 (active). For `Cc1cccc(NC(=O)c2cc(NC(=O)c3ccco3)ccc2Cl)n1`, the z-score was -0.288.

`CCOc1ccccc1N(CC(=O)Nc1ccccc1C(=O)O)S(C)(=O)=O`: the z-score was 0.403. With `O=C(NC1CC1)c1ccc2c3c(cccc13)CC2`, the z-score amounted to -0.311. In turn, `COc1ccc(-n2nnc3c(SCC(=O)Nc4ccc5c(c4)OCCO5)ncnc32)cc1` yielded a z-score of 0.658. To `C/C(CC(=O)NCC(C)C)=N\NC(=O)COc1cc(C)c(Br)cc1Br` belongs 5.36 (active); to `COC(=O)c1ccc(/C=N/NC(=O)CC(=O)NC(C)C)cc1`, -0.108. In turn, `S=C(Nc1cccc2ccccc12)N1CCN(c2ncccn2)CC1` yielded a z-score of -0.1. Then `CCSc1nc2c(sc3ccccc32)c(=O)n1C(C)C`, with 0.00726. On to `CNC(=S)N1CCN(c2ccc([N+](=O)[O-])cc2)CC1`, for which the z-score was -0.188. Then `COc1cc2c(cc1Cl)/C(=C\CCN(C)C)c1ccccc1S2`, with -0.852. To `O=C(CCSc1nc(-c2ccc3c(c2)OCO3)cc(C(F)(F)F)n1)NCc1ccco1` belongs 0.587; to `O=C(CSc1nnc(-c2ccccc2)n1Cc1ccco1)Nc1ccc(S(=O)(=O)N2CCCC2)cc1`, -1.61; to `CCc1ccc(/C=c2\s/c(=C\C(=O)C(C)(C)C)[nH]c2=O)cc1`, 7.24 (active). Consider `S=C(Nc1ccc(Cl)cc1)c1nc2ccccc2[nH]1`, for which the z-score was 6.95 (active).

The compound `CCCS(=O)(=O)NCc1cn2c(C)csc2n1` showed a z-score of 2.02. In the case of `COc1cc(NC(=O)COC(=O)CNC(=O)c2ccc(Cl)cc2)c(C)cc1[N+](=O)[O-]`, the z-score is -0.644. `COc1ccc(CNC(=O)c2ccc(-c3ccccc3)cc2)cc1` yielded a z-score of -0.113. `CCCCCC(=O)NC(=S)Nc1ccc(N2CCCCC2)c(Cl)c1`: the z-score amounted to -0.183. Compound `CCOc1cccc(C(=O)Nc2cccc(-c3nnc(-c4ccc(C)cc4)o3)c2)c1` showed a z-score of 0.689. Then `O=C(CCSc1ccccc1)N1CCN(C(=O)c2ccco2)CC1`, with -0.515; and `COc1ccc(CNC(=O)C2CCN(S(=O)(=O)c3c(C)n[nH]c3C)CC2)cc1`, with -0.115; and `Cc1c(C(=O)O)[nH]c2c1C(=O)CC(c1ccc(Cl)cc1)C2` (centres undefined), with 5.28 (active). For `Cc1ccc(NC2=C(Cl)C(=O)OC2NC(=O)c2ccccc2)cc1` (centres undefined), the z-score was -0.201. The compound `COc1ccc(OC)c(-c2cc(C(=O)Nc3c(C)nn(Cc4ccccc4Cl)c3C)no2)c1` displayed a z-score of -0.834.

Turning to `CCOCCn1c(=NC(=O)c2cc(Cl)sc2Cl)sc2cc(S(N)(=O)=O)ccc21`, the z-score is -0.0217. Then `COC(=O)c1sccc1NC(=S)N1CCN(c2ccccc2)CC1`, with -0.397.

`CO/N=C/c1ccc(N2CCN(C(=O)c3cccc(C(F)(F)F)c3)CC2)c([N+](=O)[O-])c1` yielded a z-score of -0.0941.

`COc1ccc(C(=O)N2CCN(C3CCC(c4ccccc4)CC3)CC2)cc1OC` (centres undefined) gave a z-score of -1.61. With `COc1ccc2cc(Br)ccc2c1CC(=O)NC1CC(C)(C)NC(C)(C)C1`, the z-score was 3.91 (active). To `O=C(COC(=O)Cc1c(Cl)cccc1Cl)NCCC1=CCCCC1` belongs -0.34; to `COc1ccc(NC(=O)CSc2nnc(-c3ccccn3)n2Cc2ccco2)cc1OC`, 5.76 (active).

The compound `COC(=O)c1cc(NS(=O)(=O)c2ccc(NCc3cccnc3)c(N)c2)cc(C(=O)OC)c1` registered a z-score of -0.104. Then `CCN(CC)C(=O)C1CCCN(C(=O)Nc2ccc(NC(=O)N3CCCC(C(=O)N(CC)CC)C3)cc2)C1` (centres undefined), with -0.196. Compound `Cc1ccc2c(Cl)cc(Cl)c(OCC(=O)Nc3cccc(S(=O)(=O)N(C)C)c3)c2n1` came in with a z-score of 0.415.

Compound `COCCN(C(=O)Nc1ccccc1)c1ccccc1` registered a z-score of -0.157. Compound `CC(=O)Nc1cc2c(cc1NC(=O)Cn1nc(-c3ccc4c(c3)OCCO4)ccc1=O)OCCO2` registered a z-score of -0.275.

`Cc1cc(Br)ccc1NC(=S)Nc1cccc([N+](=O)[O-])c1`: the z-score was 0.848. Take `O=C(CSc1nc2c(cnn2-c2ccc(F)cc2)c(=O)[nH]1)N1CCOCC1`: the z-score was 0.476. To `Cn1nnnc1SCC(=O)Nc1nc(-c2ccccc2)c(-c2ccccc2)o1` belongs -0.0372. To `CN(C)/C=C1/N=C(c2ccccc2)OC1=O` belongs -0.23. Then `CNC(=O)CSc1nnnn1CCCOC`, with 0.0742; and `COc1cc(C(=O)OCC(=O)Nc2ccc3c(c2)OC(F)(F)O3)ccc1OCc1c(C)noc1C`, with -0.513.

In turn, `N#CCCN(Cc1ccccc1)C(=S)Nc1ccccc1` registered a z-score of -0.262. Then `CNC(=O)CCCCCNS(=O)(=O)c1ccc(C)cc1`, with 0.0156; and `Cc1nn(-c2ccc3nnc(Br)n3n2)c(C)c1Br`, with -0.48; and `CSc1ccccc1NC(=O)Nc1ccccc1`, with 0.531.

With `O=C(O)CCC(=O)NC1CCCCC1`, the z-score is -0.0259. To `Cc1ccc(NC(=O)Cc2c(Cl)cccc2Cl)cc1S(=O)(=O)N(C)C` belongs 1; to `CCCn1c(SC(C(=O)Nc2cccc(OC)c2)c2ccccc2)nc2ccccc2c1=O` (centres undefined), -0.276; to `CCCC(=O)Nc1nc2ccc(S(=O)(=O)N3CCCCC3)cc2s1`, -0.273. Then `O/N=C/c1cc(Cl)ccc1OCc1ccccc1Cl`, with -0.352; and `CC(NC(=O)COC(=O)c1cc(NS(=O)(=O)c2ccc(Cl)c([N+](=O)[O-])c2)ccc1O)C1CC2CCC1C2` (centres undefined), with -0.436; and `Cc1cc([N+](=O)[O-])ccc1NC(=S)NC(=O)Cc1ccccc1`, with 6.82 (active). To `Cc1ccc(-c2nc3ccc(NS(=O)(=O)c4ccccc4)cc3[nH]2)o1` belongs 1.31; to `CCc1cccc(NC(=O)Cn2cc3c(n2)CCCC3)c1`, 0.22.

(Values after PubChem BioAssay AID488969 (Vanderbilt High Throughput Screening Facility, 2010).)
